Among the data in PubChem BioAssay (NCI) are growth values, retold here.

Among the test systems are DU-145 prostate; K-562 leukemia; MALME-3M melanoma; MDA-MB-231 breast; RXF 393 renal; SF-268 CNS; SF-295 CNS; SF-539 CNS; UACC-257 melanoma; M14 melanoma; HCT-15 colon; SNB-75 CNS; SNB-19 CNS; U251 CNS; PC-3 prostate; SK-MEL-5 melanoma; UACC-62 melanoma; LOX IMVI melanoma; SK-MEL-28 melanoma; HT29 colon.
What all share (assay): NCI-60 one-dose screen, 48 h (100 = growth as untreated, 0 = no growth, -100 = all killed)
Holding throughout (conditions): 10 µM unless noted

Structures are written as SMILES. The panel holds about 83,000 compounds, 20% with a hit somewhere; the sample as a whole holds those more often.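 Values shown are percent growth following 48 h exposure of cells in 96-well plates to a single concentration of compound; below 10 was considered active.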 Unmarked numbers belong to inactive results. Active and inactive are the calls of the source.

In the case of `CCOC(=O)c1cn2ncnc(Oc3ccc(NC(=O)NCCN(CC)CC)c(Cl)c3)c2c1C`, the growth in the assay on DU-145 prostate is 90.5%; in the assay on K-562 leukemia it was -9.77% (active); with MALME-3M melanoma it was 22.3%; in the assay with MDA-MB-231 breast it was 59.8%; in the assay on RXF 393 renal, 41%; in the assay with SF-268 CNS it was 65%. Moreover, the growth in the assay on SF-295 CNS was 92%; with SF-539 CNS, 50.7%; in the assay on UACC-257 melanoma it was -41.7% (active); with M14 melanoma, -64.4% (active); in the assay on HCT-15 colon, 3.71% (active); in the assay with SNB-75 CNS, 89.1%. For the same molecule, the growth was 83.2% with SNB-19 CNS; 65.2% with U251 CNS; 66.1% in the assay on PC-3 prostate; 46.6% in the assay on SK-MEL-5 melanoma; -8.89% (active) with UACC-62 melanoma; -32.7% (active) in the assay on LOX IMVI melanoma. Besides, in the assay on SK-MEL-28 melanoma, the growth is -77.4% (active).
On to `O=C(CCOCCNC(=O)COc1ccc2c(c1)OCC(c1ccc(F)cc1)C2=O)NCCCC(O)(P(=O)(O)O)P(=O)(O)O` (configuration not stated), for which the growth is 108% with DU-145 prostate; 105% in the assay with K-562 leukemia; 113% in the assay on MALME-3M melanoma; 107% with MDA-MB-231 breast; 121% in the assay with RXF 393 renal; 98.6% in the assay with SF-268 CNS. In addition, the growth was 102% in the assay on SF-295 CNS; 101% in the assay with SF-539 CNS; 112% in the assay with UACC-257 melanoma; 109% in the assay with M14 melanoma; 98.9% with HCT-15 colon; 104% in the assay on HT29 colon. Also, the growth in the assay on SNB-75 CNS was 89.6%; in the assay on SNB-19 CNS, 99.6%; in the assay with U251 CNS, 107%; with PC-3 prostate, 102%; in the assay with UACC-62 melanoma, 105%; with LOX IMVI melanoma, 97.8%. Further, the growth with SK-MEL-28 melanoma was 108%.
On to `CCN1C(=O)N(CC)C2Nn3c(s/c(=C4\C(=O)Nc5ccccc54)c3=O)=NC21` (configuration not stated), for which the growth was 10.2% in the assay on DU-145 prostate; 20.2% in the assay with K-562 leukemia; 56.5% in the assay with MALME-3M melanoma; 48.3% with MDA-MB-231 breast; -1.37% (active) with RXF 393 renal; 64.9% in the assay with SF-268 CNS. Further, the growth in the assay with SF-295 CNS was 56.6%; in the assay on SF-539 CNS it was 10.9%; in the assay with UACC-257 melanoma, 67.4%; in the assay on M14 melanoma, 14.9%; in the assay with HCT-15 colon, 35.9%; with HT29 colon, 81.2%. For the same molecule, the growth with SNB-75 CNS was 19.3%; in the assay with SNB-19 CNS, 55.8%; in the assay on U251 CNS, 42.8%; in the assay on PC-3 prostate, 30.3%; in the assay with UACC-62 melanoma, 46.6%; in the assay with LOX IMVI melanoma it was 56.9%. The growth in the assay on SK-MEL-28 melanoma was 60%.
`COc1cc(CNS(=O)(=O)c2ccc(C)cc2)ccc1OCc1cn(-c2ccccc2)nn1`: the growth in the assay on DU-145 prostate is 103%; with K-562 leukemia it was 73.4%; in the assay on MALME-3M melanoma it was 99.7%; in the assay with MDA-MB-231 breast, 95.4%; with RXF 393 renal it was 99.9%; in the assay with SF-268 CNS, 98.2%. For the same molecule, the growth is 93.5% in the assay with SF-295 CNS; 94.6% in the assay with SF-539 CNS; 82.3% in the assay with UACC-257 melanoma; 99.2% with M14 melanoma; 88.2% with HCT-15 colon; 91.9% in the assay with SNB-75 CNS. In addition, the growth was 92.3% in the assay with SNB-19 CNS; 89.1% with U251 CNS; 86.7% in the assay with PC-3 prostate; 80.1% with SK-MEL-5 melanoma; 75.2% in the assay on UACC-62 melanoma; 94.1% in the assay on LOX IMVI melanoma. Also, in the assay on SK-MEL-28 melanoma, the growth was 101%.
With `COc1ccc2cc(C(C)C(=O)Nc3ccc(-c4n[nH]c(=S)n4C4CCCCC4)cc3)ccc2c1` (configuration not stated), the growth is 89.1% with DU-145 prostate; 63.9% in the assay on K-562 leukemia; 124% in the assay on MALME-3M melanoma; 75.9% in the assay with MDA-MB-231 breast; 91.1% in the assay with RXF 393 renal; 65.5% in the assay with SF-268 CNS. In addition, the growth with SF-295 CNS was 60.7%; in the assay on SF-539 CNS, 83.8%; in the assay on UACC-257 melanoma, 76.7%; in the assay on M14 melanoma it was 63.2%; in the assay on HCT-15 colon, 54.3%; in the assay with HT29 colon, 85.1%. Moreover, the growth is 67% in the assay with SNB-75 CNS; 80% in the assay with SNB-19 CNS; 56.8% in the assay on U251 CNS; 39.2% in the assay with PC-3 prostate; 58.3% in the assay with UACC-62 melanoma; 70.7% in the assay with LOX IMVI melanoma. Also, in the assay with SK-MEL-28 melanoma, the growth is 75.6%.
Regarding `COc1cccc(Cc2nn3cc(-c4ccccc4)nc3s2)c1`, the growth is 94.4% in the assay with DU-145 prostate; 27.7% in the assay with K-562 leukemia; 96.2% with MALME-3M melanoma; 78.9% in the assay on MDA-MB-231 breast; 117% in the assay on RXF 393 renal; 89.2% in the assay on SF-268 CNS. Besides, the growth in the assay with SF-295 CNS is 103%; in the assay with SF-539 CNS, 102%; in the assay with UACC-257 melanoma, 89.7%; in the assay with M14 melanoma, 84.1%; in the assay on HCT-15 colon, 76.9%; in the assay on SNB-75 CNS, 99.7%. Moreover, the growth with SNB-19 CNS was 102%; with U251 CNS, 99.1%; in the assay with PC-3 prostate, 96.5%; with SK-MEL-5 melanoma, 93.9%; in the assay with UACC-62 melanoma, 91.1%; with LOX IMVI melanoma, 51.5%. In the assay with SK-MEL-28 melanoma, the growth is 113%.
With `Cn1cc(C(=O)c2nc(-c3cn(C)c4ccc(F)cc34)no2)c2cc(F)ccc21`, the growth with DU-145 prostate was 110%; in the assay on K-562 leukemia, 96.2%; in the assay on MALME-3M melanoma, 96.4%; in the assay with MDA-MB-231 breast, 96.7%; with RXF 393 renal, 116%; in the assay with SF-268 CNS, 99.6%. The growth is 100% in the assay on SF-295 CNS; 107% with SF-539 CNS; 94.9% with UACC-257 melanoma; 100% in the assay with M14 melanoma; 93.4% in the assay on HCT-15 colon; 87.4% in the assay on SNB-75 CNS. Besides, the growth was 104% in the assay with SNB-19 CNS; 98.1% in the assay on U251 CNS; 80.3% in the assay on PC-3 prostate; 94.2% with SK-MEL-5 melanoma; 88.4% with UACC-62 melanoma; 97.4% with LOX IMVI melanoma. The growth with SK-MEL-28 melanoma is 110%.
On to `Cc1nc2ccccc2c(/C=C/c2ccc(Cl)cc2)c1C(=O)/C=C/c1ccc(C(F)(F)F)cc1`, for which the growth in the assay with DU-145 prostate was -83.7% (active); with K-562 leukemia, -7.8% (active); in the assay with MALME-3M melanoma it was -74.1% (active); in the assay on MDA-MB-231 breast it was -50.5% (active); in the assay on RXF 393 renal, -85.9% (active); in the assay on SF-268 CNS it was -53.5% (active). The growth was -88.2% (active) in the assay with SF-295 CNS; -90.5% (active) with SF-539 CNS; -37% (active) in the assay on UACC-257 melanoma; -38.6% (active) in the assay with M14 melanoma; -31.6% (active) in the assay with HCT-15 colon; 3.52% (active) in the assay with HT29 colon. Besides, the growth in the assay with SNB-75 CNS was -79.6% (active); in the assay on SNB-19 CNS, -80.4% (active); in the assay on U251 CNS, -84.5% (active); in the assay on PC-3 prostate, -52.3% (active); in the assay on UACC-62 melanoma, -59.3% (active); in the assay with LOX IMVI melanoma, -89% (active). In the assay on SK-MEL-28 melanoma, the growth is -69.7% (active).
